Results filed as inconclusive are left out. Calls of active or inactive are those of the source. Unless noted, the call rests on the fitted dose curve; in most records, active means well fitted curve in either direction with a large enough effect (not every such curve was filed as active); inconclusive means small, poorly fitted or top-dose-only effect, or another doubt; inactive means flat fitted curve, though single readings scatter.
biological target: Mitogen-activated protein kinase 10 (Mus musculus) (UniProt Q61831); assay: JNK3 AlphaScreen Assay (AID 530); settings: JNK3 lysate, c-Jun phosphorylation; series mostly up to 57.1 µM;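 further: kinase came from lysate of stimulated human HepG2 cells; signal reports phosphorylation of biotinylated GST-cJun 1-79 at Ser73 with 10 µM ATP; on the % scale 0 is the no-effect control and ±100 the full control effect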
In short: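 qHTS format: compounds tested as titrations against IL-1beta/TNF-alpha-activated HepG2 lysate JNK3 with biotin-GST-cJun substrate and 10 uM ATP at room temperature. Loss of anti-phospho-cJun AlphaScreen signal indicates inhibition.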

Potency, inactive:
CCNc1ncc2nc(-c3cn(C)c4ccccc34)c(=O)n(Cc3ccc(F)cc3)c2n1
N#CCCn1c(=O)c(-c2ccccc2)nc2cnc(Nc3ccccc3)nc21
CN(C)c1ncc2nc(-c3cccs3)c(=O)n(-c3ccccc3)c2n1
COc1ccc(-c2nc3cnc(OC)nc3n(C)c2=O)cc1
COc1ncc2nc(-c3cccs3)c(=O)n(Cc3ccc(F)cc3)c2n1
COc1cccc(Cn2c(=O)cnc3cnc(OC)nc32)c1
COCCn1c(=O)c(-c2cccs2)nc2cnc(OC)nc21
COc1ccc(CNc2ccnc(-c3c(C)noc3C)n2)c(OC)c1
COc1cccc(Cn2c(=O)cnc3cnc(OCc4ccccc4)nc32)c1
CNc1nc(-c2c(C)noc2C)nc2ccccc12
N#Cc1cccc(-c2nccc(NCc3ccccc3)n2)c1
COc1ccccc1CNc1cc(-c2ccccc2C(F)(F)F)ncn1
COc1cccc(Cn2c(=O)c(-c3cccs3)nc3cnc(OCc4ccccc4)nc32)c1
c1ccc(CNc2ncncc2-c2ccc3c(c2)OCO3)cc1
Cc1noc(C)c1-c1nc(Nc2ccc(F)cc2)c2ccccc2n1
COc1ccc(CNc2ccnc(-c3ccccc3OC)n2)c(OC)c1
Cn1c(=O)c(-c2ccc(F)cc2)nc2cnc(N3CCOCC3)nc21
O=c1c(CCc2ccccc2)nc2cnc(N3CCOCC3)nc2n1CCc1ccccc1
N#Cc1ccccc1-c1ccc2ncnc(NC3CC3)c2c1
COc1cccc(Cn2c(=O)c(-c3cccs3)nc3cncnc32)c1
O=c1c(-c2ccc(F)cc2)nc2cncnc2n1-c1ccccc1
O=c1c(-c2ccc(Cl)cc2)nc2cnc(Nc3ccccc3)nc2n1C[C@H]1CCCO1
COc1ccccc1-c1cncnc1NCc1cnc(C)cn1
CN(C)Cc1ccccc1-c1nc(NC2CC2)c2ccccc2n1
CCNc1ncc2nc(-c3ccccc3)c(=O)n(CCOC)c2n1
CN(Cc1ccco1)c1ncnc2ccc(-c3ccccc3C#N)cc12
CCNc1ncc2nc(-c3ccc(F)cc3)c(=O)n(C[C@H]3CCCO3)c2n1
Cc1cnc(CNc2nc(-c3ccccc3C(F)(F)F)nc3ccccc23)cn1
CS(=O)(=O)Nc1cccc(-c2nccc(Nc3ccc(F)cc3)n2)c1
CCNc1ncc2nc(-c3cc(F)cc(F)c3)c(=O)n(CCc3ccccc3)c2n1
COc1cccc(-c2cc(NCc3ccccc3)ncn2)c1
c1ccc(CNc2ncncc2-c2cccnc2)cc1
COc1ccc(-c2nc3cnc(OC)nc3n(CCC#N)c2=O)cc1
N#Cc1cccc(-c2nccc(NCc3cccs3)n2)c1
Cc1ccccc1-c1cncnc1NCc1cccnc1
COc1ccc(Oc2ncc3nc(-c4cn(C)c5ccccc45)c(=O)n(C)c3n2)cc1
COc1ncc2nc(-c3cn(C)c4ccccc34)c(=O)n(CCC#N)c2n1

biological target: 3',5'-cyclic-AMP phosphodiesterase 4B (Homo sapiens) (UniProt Q07343); assay: qHTS Assay for Inhibitors of PDE-IV (AID 607; active means well fitted activation curve with a large enough effect in the main read-out, with a control signal flat, not every such curve was filed as active; further: % of control where 0% means no effect); settings: HEK293 ACTOne CNG channel cells, membrane potential fluorescence; series mostly up to 22.9 µM
Sequence (Q07343 whole entry, looked up): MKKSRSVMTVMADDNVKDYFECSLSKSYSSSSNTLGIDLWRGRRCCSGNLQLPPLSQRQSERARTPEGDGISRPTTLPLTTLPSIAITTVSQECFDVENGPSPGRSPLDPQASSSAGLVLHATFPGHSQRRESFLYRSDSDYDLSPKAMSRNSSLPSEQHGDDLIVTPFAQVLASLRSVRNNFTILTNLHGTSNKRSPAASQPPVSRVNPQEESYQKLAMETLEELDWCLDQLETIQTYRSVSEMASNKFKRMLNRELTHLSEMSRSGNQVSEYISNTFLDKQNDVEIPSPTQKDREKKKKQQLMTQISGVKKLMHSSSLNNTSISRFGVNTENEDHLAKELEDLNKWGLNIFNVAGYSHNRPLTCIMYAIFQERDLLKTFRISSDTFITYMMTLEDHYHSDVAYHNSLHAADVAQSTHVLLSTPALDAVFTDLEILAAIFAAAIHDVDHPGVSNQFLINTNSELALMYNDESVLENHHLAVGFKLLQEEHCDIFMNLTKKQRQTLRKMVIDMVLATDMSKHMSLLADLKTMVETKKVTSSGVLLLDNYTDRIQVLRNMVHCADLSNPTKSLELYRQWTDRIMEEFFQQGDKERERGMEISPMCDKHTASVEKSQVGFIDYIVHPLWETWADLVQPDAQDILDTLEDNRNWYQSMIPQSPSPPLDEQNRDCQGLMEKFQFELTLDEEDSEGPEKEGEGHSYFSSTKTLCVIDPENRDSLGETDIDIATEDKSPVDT
In short: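 ACTOne HEK293 cells carry a modified cAMP-gated CNG channel and express endogenous PDE4; plated 1000 cells/well, compounds up to 22.9 uM final. Membrane-potential dye fluorescence (ex 535/em 590) was read; parental cells received 10 uM forskolin + 100 uM RO 20-1724.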

Potency, inactive:
CCNc1ncc2nc(-c3cn(C)c4ccccc34)c(=O)n(Cc3ccc(F)cc3)c2n1
COc1cccc(-c2nccc(NCc3cccnc3)n2)c1
COc1ccc(-c2nc3cnc(OC)nc3n(C)c2=O)cc1
COc1cccc(Cn2c(=O)cnc3cnc(OC)nc32)c1
Cc1cnc(CNc2ncnc3ccc(-c4ccc5c(c4)OCO5)cc23)cn1
CNc1nc(-c2c(C)noc2C)nc2ccccc12
COc1ccccc1CNc1cc(-c2ccccc2C(F)(F)F)ncn1
COc1cccc(Cn2c(=O)c(-c3cccs3)nc3cnc(OCc4ccccc4)nc32)c1
Cn1c(=O)c(-c2ccc(F)cc2)nc2cnc(N3CCOCC3)nc21
COc1ccccc1-c1cncnc1NCc1cnc(C)cn1
CCNc1ncc2nc(-c3ccccc3)c(=O)n(CCOC)c2n1
Cc1cnc(CNc2nc(-c3ccccc3C(F)(F)F)nc3ccccc23)cn1
CS(=O)(=O)Nc1cccc(-c2nccc(Nc3ccc(F)cc3)n2)c1
CCNc1ncc2nc(-c3cc(F)cc(F)c3)c(=O)n(CCc3ccccc3)c2n1
c1ccc(CNc2ncncc2-c2cccnc2)cc1
COc1ccc(-c2nc3cnc(OC)nc3n(CCC#N)c2=O)cc1
Cc1ccccc1-c1cncnc1NCc1cccnc1
COc1ccc(Oc2ncc3nc(-c4cn(C)c5ccccc45)c(=O)n(C)c3n2)cc1
COc1ncc2nc(-c3cn(C)c4ccccc34)c(=O)n(CCC#N)c2n1

biological target: Cytochrome P450 2C9 (Homo sapiens) (UniProt P11712); assay: qHTS Assay for Inhibitors and Substrates of Cytochrome P450 2C9 (AID 883; active means well fitted inhibition curve with a large enough effect; further: on the % scale 0 is the no-effect control and ±100 the full control effect; nearly all actives have a fitted effect of over 60% in size); settings: recombinant CYP2C9, luciferin-H luminescence, 60 min; series mostly up to 57.1 µM
Sequence (P11712 whole entry, looked up): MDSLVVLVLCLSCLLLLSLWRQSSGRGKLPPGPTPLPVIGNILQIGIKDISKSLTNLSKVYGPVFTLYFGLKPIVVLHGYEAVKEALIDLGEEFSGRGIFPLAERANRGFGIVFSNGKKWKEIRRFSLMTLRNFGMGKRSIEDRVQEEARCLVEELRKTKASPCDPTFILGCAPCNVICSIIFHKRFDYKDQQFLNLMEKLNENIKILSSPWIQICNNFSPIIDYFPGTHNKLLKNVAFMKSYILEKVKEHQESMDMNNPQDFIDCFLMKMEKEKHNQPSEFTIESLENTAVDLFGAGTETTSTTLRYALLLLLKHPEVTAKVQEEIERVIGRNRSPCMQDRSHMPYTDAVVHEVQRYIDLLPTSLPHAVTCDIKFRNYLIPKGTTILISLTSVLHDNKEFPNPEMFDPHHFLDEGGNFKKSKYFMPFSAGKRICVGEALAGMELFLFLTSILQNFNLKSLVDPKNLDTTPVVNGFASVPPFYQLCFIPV
In short: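 Signal: luciferase luminescence reporting luciferin produced by CYP2C9. Conditions: 10nM enzyme, Luciferin-H 100uM at KM, 25mM KPO4, 37C, 60 min NADPH-driven reaction. Reference: 57uM sulphaphenazole as 100% inhibition.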

Activity change, negative = inhibition, inactive:
CNc1nc(-c2c(C)noc2C)nc2ccccc12 37.6% [at 2.29 µM]
COc1ccccc1CNc1cc(-c2ccccc2C(F)(F)F)ncn1 8.84% [at 2.29 µM]

Potency, inactive:
COc1ccc(Oc2ncc3nc(-c4cn(C)c5ccccc45)c(=O)n(C)c3n2)cc1

— PubChem BioAssay (NCATS)
